From PMC4336329 (PLoS ONE, 2015)
Hit rate of the full screen: of about 310,000 compounds, about 14,000 (4.5%) showed an effect of 50% or more. The effect is printed as a negative number. This excerpt belongs to a sample that is enriched for strong results.

Biological target: human ether-à-go-go-related gene (hERG) potassium channel (human, UniProt Q12809)
Test: primary screen, population patch clamp on CHO cells stably expressing hERG; higher = less effect of the substance
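Also: peak tail current of the secondary pulse compared with the same well before compound.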

human ether-à-go-go-related gene (hERG) potassium channel, sequence (Q12809 whole entry, looked up): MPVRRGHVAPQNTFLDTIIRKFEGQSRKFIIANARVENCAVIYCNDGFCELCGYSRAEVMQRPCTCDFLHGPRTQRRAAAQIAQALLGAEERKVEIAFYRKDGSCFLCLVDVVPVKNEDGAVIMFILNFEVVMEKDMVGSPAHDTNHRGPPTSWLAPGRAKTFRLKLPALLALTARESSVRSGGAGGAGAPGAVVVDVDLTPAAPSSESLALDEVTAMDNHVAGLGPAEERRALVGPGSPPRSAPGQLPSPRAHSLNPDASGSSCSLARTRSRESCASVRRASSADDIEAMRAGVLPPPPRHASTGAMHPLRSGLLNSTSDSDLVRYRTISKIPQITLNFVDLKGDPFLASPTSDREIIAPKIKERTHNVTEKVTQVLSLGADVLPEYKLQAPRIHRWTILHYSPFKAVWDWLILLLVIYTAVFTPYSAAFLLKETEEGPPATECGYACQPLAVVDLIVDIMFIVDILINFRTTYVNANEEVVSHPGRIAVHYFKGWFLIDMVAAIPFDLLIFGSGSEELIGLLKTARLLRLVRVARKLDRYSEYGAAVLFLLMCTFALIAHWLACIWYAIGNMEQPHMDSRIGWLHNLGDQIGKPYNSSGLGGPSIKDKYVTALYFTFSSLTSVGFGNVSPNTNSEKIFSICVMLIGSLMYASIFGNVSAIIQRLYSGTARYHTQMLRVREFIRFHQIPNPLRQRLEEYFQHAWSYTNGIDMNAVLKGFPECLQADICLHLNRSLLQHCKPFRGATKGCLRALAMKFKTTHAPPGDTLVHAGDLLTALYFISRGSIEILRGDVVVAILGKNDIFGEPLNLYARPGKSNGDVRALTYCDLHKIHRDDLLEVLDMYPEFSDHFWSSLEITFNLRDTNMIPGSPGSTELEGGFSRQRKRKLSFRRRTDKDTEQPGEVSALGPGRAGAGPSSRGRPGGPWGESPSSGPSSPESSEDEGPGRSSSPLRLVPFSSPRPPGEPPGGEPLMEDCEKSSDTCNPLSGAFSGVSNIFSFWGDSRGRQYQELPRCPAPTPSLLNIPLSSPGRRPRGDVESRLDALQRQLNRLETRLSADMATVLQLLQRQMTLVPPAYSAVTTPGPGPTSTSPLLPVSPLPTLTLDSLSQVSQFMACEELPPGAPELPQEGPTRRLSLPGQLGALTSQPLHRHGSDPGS

| SMILES | hERG current change (%, negative = inhibition) at 10uM [%] |
| --- | --- |
| COc1ccc2oc(C(=O)N3CCc4ccccc43)c(C)c2c1 | 15.1 |
| COc1cc2nc(C3CCC3)n(NC(=O)C(OC(C)=O)c3ccccc3)c(=O)c2cc1OC (stereo not drawn) | 9.45 |
| CCOc1ccccc1NC(=O)C(NCCN(C)C)c1ccccc1.O=C(O)C(=O)O (stereo not drawn) | -76.4 |
| Cc1cc(=O)c2cc(Br)ccc2n1CC(=O)NCc1ccccc1 | -12.8 |
| CCN1/C(=C\C=C(C(C)=O)C(C)=O)Sc2ccccc21 | -2.64 |
| COc1ccc(C(=O)CN2CCN(CCN3C(=O)c4cccc5cccc(c45)C3=O)CC2)cc1 | -26.5 |
| O=C(CN1CCN(c2ccccc2F)CC1)c1ccc2cc[nH]c2c1 | -82.9 |
| Cn1c(=O)[nH]c(=O)c2c1[nH]c(=S)n2Cc1ccccc1 | 17.5 |
| Cc1c(CCC(=O)O)c(=O)oc2cc3occ(-c4ccc(Cl)cc4)c3cc12 | 21.7 |
| COc1cccc(N2CCN(C(=O)C3CCCN(c4ncnc5c4nc4n5CCCCC4)C3)CC2)c1 (stereo not drawn) | -81.7 |
| CCCCn1nnc(NC(=O)c2ccc(-c3cccc([N+](=O)[O-])c3)o2)n1 | -68.5 |
| COc1ccc(CC(=O)Nc2cc(S(=O)(=O)N3CCOCC3)ccc2N2CCOCC2)cc1 | 0.344 |
| COc1ccccc1-n1cnc2sc(C)c(C)c2c1=O | 5.71 |
| CN1CCc2c(sc3c2c(=O)n(-c2ccccc2)c2nnc(SCc4ccc(Cl)cc4)n32)C1 | -2.08 |
| CS(=O)(=O)N1CCC(C(=O)NCc2ccco2)CC1 | 6.1 |
| O=C(Nc1cccc(S(=O)(=O)N2CCOCC2)c1)c1ccc2c(=O)n3c(nc2c1)CCCCC3 | -73.3 |
| Fc1cccc2sc(Nc3nc4cc5c(cc4s3)OCO5)nc12 | 20.3 |
| O=C(c1ccccc1F)N1CCN(c2ccc([N+](=O)[O-])c3cccnc23)CC1 | -65.5 |
| O=C1C(=O)N(c2ccccn2)C(c2ccc(Br)cc2)/C1=C(/O)c1ccc(Br)cc1 (stereo not drawn) | -47.8 |
| c1ccc(-c2noc(C3CCC3)n2)nc1 | 4.59 |
| N#Cc1cc2c(nc1SCc1cccc(Cl)c1)CCCCC2 | 8.72 |
| COc1ccc(C(=O)Nc2ccc(NC(=O)c3cccs3)cc2)cc1[N+](=O)[O-] | 5.49 |
| CCN(CC)C(=S)Nc1ccc(OC(F)F)cc1 | -28.6 |
| O=C1CCN(Cc2ccc(Br)cc2)CCN1CCO | -1.08 |

| SMILES | hERG current change (%, negative = inhibition) at 10uM [%] |
| --- | --- |
| CCCn1nnc(NC(=O)c2ccc(OC)cc2)n1 | 2.42 |
| C[C@H](NC(=O)N1CCn2c1nc1ccccc12)C(=O)NCc1ccco1 | -10.6 |
| COc1cccc(OCC(O)CN2C(C)CCCC2C)c1.Cl (stereo not drawn) | 10.8 |
| O=C(c1cnn2c(C(F)F)cc(-c3ccccc3)nc12)N1CCc2ccccc2C1 | -15.6 |
| Cc1cccc(C)c1NC(=O)CCS(=O)(=O)c1cccc2nsnc12 | -4.59 |
| O=C(CN1C2CCCC1CC(NC(=O)c1ccccc1)C2)Nc1ccccc1 (stereo not drawn) | -50.7 |
| CCOC(=O)c1c(-c2ccc(OC)cc2)oc2ccc(OC(=O)N(C)C)cc12 | 10.1 |
| CCN(CC)S(=O)(=O)c1cccc(-c2nnc(SCC(N)=O)n2CCc2ccccc2)c1 | -37.3 |
| Cc1cccc(C)c1NC(=O)CN(C)C(=O)c1ccc(-c2cccc(C(F)(F)F)c2)o1 | -12.5 |
| Cc1ccc2nc(-c3cccc(NC(=O)c4ccco4)c3)[nH]c2c1 | -30.7 |
| CCN(/C(N)=N/c1nc(C)cc(C)n1)c1ccccc1 | -6.01 |
| COCCN(C(=O)Cc1cccs1)C(C(=O)NC1CCCC1)c1cc(OC)c(OC)c(OC)c1 (stereo not drawn) | 8.79 |
| Cc1cccc(CN2CCC(C(=O)Nc3ccc(Oc4cccnc4)cc3)CC2)c1 | -14 |
| c1cn(-c2ccc(-c3ccnc4ncnn34)cc2)cn1 | -27.2 |
| O=C1C(NS(=O)(=O)c2ccc(Cl)cc2)=C(N2CCCCC2)C(=O)c2ccccc21 | -13.3 |
| COc1ccccc1NS(=O)(=O)c1ccc(O)c(C(=O)OCC(=O)c2ccc(Cl)cc2Cl)c1 | 23.4 |
| OCCC1CN(Cc2cccn2-c2cccnc2)CCN1Cc1ccc(F)cc1 (stereo not drawn) | -56.9 |
| CC(C)(C)c1ccc(S(=O)(=O)N(CCCN2CCOCC2)Cc2cccs2)cc1.O=C(O)C(=O)O | -33.4 |
| COc1cc(OC)cc(C(=O)N2CCN(Cc3ccccc3[N+](=O)[O-])CC2)c1.O=C(O)C(=O)O | -46.5 |
| CCN(CC(=O)Nc1ccccc1C(F)(F)F)C(=O)/C=C/c1ccc(Cl)c([N+](=O)[O-])c1 | 10.1 |
| Cc1ccc(C(=O)N2CCN(c3ccccc3)CC2)cc1C | 4.41 |
| O=C(CN1CCN(S(=O)(=O)c2ccccc2F)CC1)Nc1ccccc1C(=O)c1ccccc1 | -22.8 |
| O=[N+]([O-])c1ccc(NNS(=O)(=O)c2cc(Cl)ccc2Cl)nc1 | -68.8 |
| CCOC(=O)c1cnc2c(Cl)c(Cl)ccc2c1NCCN1CCOCC1.Cl | 14.3 |

| SMILES | hERG current change (%, negative = inhibition) at 10uM [%] |
| --- | --- |
| CSc1nc(NCc2ccccc2)c2c3c(sc2n1)CN(C)CC3 | -78 |
| Cc1c(CN2CCC(CO)(CCOc3ccccc3)CC2)c(=O)n(-c2ccccc2)n1C | -5.7 |
| COc1ccc(-c2cc(C(=O)Nc3cc(C)on3)no2)cc1 | 19.9 |
| CCCCNC(=S)Nc1ccc(Cl)cc1 | 3.01 |
| CCOC(=O)c1c(C)n(C)c2cc(Br)c(O)c(O)c12 | 8.12 |
| Nc1ccc(S(=O)(=O)Nc2ccc(C(=O)c3ccccc3)cc2)cc1 | -2.92 |
| Cc1ccc(C(C)C)c(OCC(O)CN2CCOCC2)c1 (stereo not drawn) | -2.99 |
| Cc1nc(CC(=O)NNS(=O)(=O)c2ccc(F)c(Cl)c2)cs1 | 20 |
| CCOC(=O)N1CCN(C(=O)c2ccc(OC)c(OC)c2)CC1 | 18.5 |
| Cl.O=C(CN1CCN(c2cccc(C(F)(F)F)c2)CC1)Nc1cccc(C(F)(F)F)c1 | -1.14 |
| CC1CCc2c(sc3ncnc(NCCN4CCOCC4)c23)C1 (stereo not drawn) | -54.6 |
| CCOc1ccc(NCc2cccn2-c2nnc(N3CCC(C(=O)NCCCN4C(C)CCCC4C)CC3)s2)cc1 (stereo not drawn) | -69.3 |
| CCCCCCC(=O)N1C/C=C\C(c2ccc(OC)cc2)N(Cc2ccc(F)cc2)C(=O)C1 (stereo not drawn) | -43.7 |
| CCNC(=O)CSc1nnc(-c2cccc(S(=O)(=O)N(CC)CC)c2)n1CCc1ccccc1 | -9.82 |
| S=C(NCc1ccc(Cl)cc1)N1CCN(c2ccccn2)CC1 | -23.9 |
| O=C1N=C(N2CCN(c3ccccc3)CC2)SC1Cc1ccccc1 (stereo not drawn) | -66.4 |
| COCCNC(=O)Nc1ccc2nc(-c3ccco3)c(-c3ccco3)nc2c1 | 4.08 |
| Cc1ccc2c(c1)sc(-c1ccc(N(C)C)cc1)[n+]2C.[I-] | -60 |
| Cc1ccc(C(CNC(=O)c2ccc(Br)o2)N2CCN(C)CC2)cc1 (stereo not drawn) | -60.4 |
| Cc1ccc(C(=O)N(C)c2ccc(OCC(=O)N3c4ccc(C)cc4C4CN(C)CCC43)cc2)cc1.Cl (stereo not drawn) | -25.5 |
| Cc1ccc([N+](=O)[O-])cc1NC(=O)/C=C/C(=O)O | -2.79 |
| CCOC(=O)C1CCN(c2c(N3CCN(Cc4ccccc4)CC3)c(=O)c2=O)CC1 | -73.4 |
| CCOC(=O)Nc1ccc2c(c1)N(C(=O)OC)c1ccccc1CC2 | -2.44 |
| CC(C)n1cnnc1SCC(=O)Nc1cccc(S(=O)(=O)N(C)c2ccccc2)c1 | -12.4 |

| SMILES | hERG current change (%, negative = inhibition) at 10uM [%] |
| --- | --- |
| Cc1c(Cl)cccc1NC(=O)CN1CCN(CCN=CC2=C(O)CC(c3ccccc3)CC2=O)CC1 (stereo not drawn) | -19.9 |
| CCOc1ccc(/C=C2/Sc3ccc(C(=O)N4CCOCC4)cc3N(C)C2=O)cc1OC | -18.5 |
| Cc1cc(C)cc(NC(=O)C2CCCN2S(=O)(=O)c2ccc3c(c2)C(C)(C)C(=O)N3C)c1 (stereo not drawn) | -38.7 |
| CCCn1cc(NC(=O)c2cc(-c3ccccc3)on2)cn1 | -21.5 |
| COc1ccc(NC(=O)COC(=O)CCNS(=O)(=O)c2ccccc2)cc1OC | 23.2 |
| CCOc1cccc2sc(N(CCCN(C)C)C(=O)c3ccc(S(=O)(=O)N(C)Cc4ccccc4)cc3)nc12.Cl | -40.4 |
| Cc1cc(C)c2[nH]c(=O)c(CN(Cc3cccs3)C(=S)NCc3ccco3)cc2c1 | -15.7 |
| COc1ccc(-c2nnnn2C)cc1S(=O)(=O)NCc1ccccc1 | -13.9 |
| Cc1nc(SCC(=O)NCc2ccco2)nc(C)c1C | -6.76 |
| CN(c1ccccc1)S(=O)(=O)c1ccc(Cl)c(C(=O)NCCc2c[nH]c3ccccc23)c1 | -15.8 |
| O=C(NCCCN1CCOCC1)c1cc(-c2ccc(F)cc2)nc2ccccc12 | -27.5 |
| O=C(CSc1nnc(CNc2ccc(F)cc2)o1)N1c2ccccc2Sc2ccccc21 | 11 |
| COc1ccc(/C=C2\COc3ccccc3C2=O)cc1OC | -17.1 |
| Cc1ccc(CNC(=O)c2csc3c2CCCCC3)cc1 | 2.19 |
| CN1CCN(S(=O)(=O)c2ccc(NC(=O)c3cccs3)cc2)CC1 | -11.3 |
| CCC(=O)N=c1sc2ccccc2n1-c1ccccc1 | 17.8 |
| CCC(=O)c1ccc(OCC(=O)Nc2cc(S(=O)(=O)N3CCCCC3)ccc2OC)cc1 | -19.8 |
| CC(C)(C)c1ccc(C(=O)c2c[nH]c(C(=O)NCCCn3ccnc3)c2)cc1 | -71.3 |
| CCOc1cc(CNCCc2ccc(S(N)(=O)=O)cc2)cc(Cl)c1OCc1ccccc1.Cl | -70.7 |
| CCn1c(SCc2nc3ccccc3s2)nnc1-c1cccs1 | -60 |
| CC(C)c1cc(CNC(=O)C2CCC(=O)N(CCc3ccc(Cl)cc3)C2)on1 (stereo not drawn) | -68.1 |
| COc1ccccc1N1CCN(C(=O)CCCN2C(=O)c3cccc4cccc(c34)C2=O)CC1.Cl | -70.9 |
| O=C(Nn1c(-c2ccc(Br)cc2)nc2ccccc2c1=O)c1ccc([N+](=O)[O-])cc1 | -66.6 |
| COc1cccc(NC(=O)CN(c2ccc3c(c2)OCO3)S(C)(=O)=O)c1 | 3.07 |
